Reference: ChEMBL document CHEMBL3988442, “University of Dundee, Small-Polar-MMV Screening Library” (2021)
For some of these results: Measured potencies and affinities stand elsewhere.

Columns and labels:
Parameters in all cases: scale not given: direction of the effect not stated beside the values
[1] = target: Protein translocase subunit SecA (Escherichia coli (strain K12)) (UniProt P10408); assay: Assay to Identify E. coli SecA ATPase Inhibitors; type: functional; settings: 30 µM
[2] = target: T1, Ubiquitin-activating enzyme e1, putative (Leishmania donovani (strain BPK282A1)) (UniProt E9BSI1); assay: Leishmania donovani Ubiquitin Activating Enzyme (LdE1); type: functional; settings: 30 µM
T1 sequence (whole entry): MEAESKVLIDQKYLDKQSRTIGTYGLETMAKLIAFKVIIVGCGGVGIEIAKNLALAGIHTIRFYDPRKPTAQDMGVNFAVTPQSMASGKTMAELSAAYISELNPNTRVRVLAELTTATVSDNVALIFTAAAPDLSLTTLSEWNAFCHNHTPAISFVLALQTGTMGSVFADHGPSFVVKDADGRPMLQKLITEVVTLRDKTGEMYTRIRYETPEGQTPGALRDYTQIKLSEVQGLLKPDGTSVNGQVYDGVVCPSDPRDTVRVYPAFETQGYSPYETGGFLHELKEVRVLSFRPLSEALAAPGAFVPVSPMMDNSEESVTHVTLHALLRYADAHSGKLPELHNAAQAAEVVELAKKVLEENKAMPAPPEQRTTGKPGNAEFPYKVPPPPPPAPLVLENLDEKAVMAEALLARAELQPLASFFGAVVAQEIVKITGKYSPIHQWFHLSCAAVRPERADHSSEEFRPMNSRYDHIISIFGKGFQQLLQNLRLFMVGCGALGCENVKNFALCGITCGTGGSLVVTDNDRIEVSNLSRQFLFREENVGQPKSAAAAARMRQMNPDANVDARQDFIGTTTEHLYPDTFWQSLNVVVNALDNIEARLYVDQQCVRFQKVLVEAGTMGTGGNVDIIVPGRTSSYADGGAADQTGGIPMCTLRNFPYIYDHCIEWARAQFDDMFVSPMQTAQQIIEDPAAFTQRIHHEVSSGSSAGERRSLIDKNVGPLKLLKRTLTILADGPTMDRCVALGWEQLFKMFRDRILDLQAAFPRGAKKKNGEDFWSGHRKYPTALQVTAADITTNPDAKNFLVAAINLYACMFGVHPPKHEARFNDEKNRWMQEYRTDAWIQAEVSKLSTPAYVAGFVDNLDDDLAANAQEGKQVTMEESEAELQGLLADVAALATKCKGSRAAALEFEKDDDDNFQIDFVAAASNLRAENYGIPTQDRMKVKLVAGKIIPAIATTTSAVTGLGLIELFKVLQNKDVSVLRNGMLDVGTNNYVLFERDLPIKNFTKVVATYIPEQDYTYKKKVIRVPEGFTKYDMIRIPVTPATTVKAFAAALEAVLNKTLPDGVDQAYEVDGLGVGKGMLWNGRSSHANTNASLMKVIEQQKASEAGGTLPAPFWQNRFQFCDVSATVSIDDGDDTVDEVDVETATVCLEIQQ

[3] = target: AMP-activated protein kinase, AMPK (Homo sapiens) (UniProt P54646+O43741+P54619+Q9UGJ0+Q9Y478+Q13131+Q9UGI9); assay: AMP-dependent Kinase enzyme assay. An in vitro enzyme assay that detects ADP turnover that is directly proportional to AMPK activity. This uses naive AMPK that is activated during the assay with MK-8722; type: functional; settings: 30 µM
[4] = target: Sialic acid-binding Ig-like lectin 9 (Homo sapiens) (UniProt Q9Y336); assay: Hs-Siglec9 ALPHAscreen SOP 20170721; settings: 10 µM
[5] = test system: Trypanosoma cruzi; assay: Trypanosoma cruzi phosphomannomutase and mannose-1-phosphate guanylyltransferase assay; type: functional; settings: 10 µM
[6] = target: T2, Arginase-2, mitochondrial (Homo sapiens) (UniProt P78540); assay: in vitro enzyme assay to detect the production of urea directly proportional to the activity of Arginase II; type: functional; settings: 33.3 µM; note: in the data most compounds retested in dose-response had high values
T2 sequence (whole entry): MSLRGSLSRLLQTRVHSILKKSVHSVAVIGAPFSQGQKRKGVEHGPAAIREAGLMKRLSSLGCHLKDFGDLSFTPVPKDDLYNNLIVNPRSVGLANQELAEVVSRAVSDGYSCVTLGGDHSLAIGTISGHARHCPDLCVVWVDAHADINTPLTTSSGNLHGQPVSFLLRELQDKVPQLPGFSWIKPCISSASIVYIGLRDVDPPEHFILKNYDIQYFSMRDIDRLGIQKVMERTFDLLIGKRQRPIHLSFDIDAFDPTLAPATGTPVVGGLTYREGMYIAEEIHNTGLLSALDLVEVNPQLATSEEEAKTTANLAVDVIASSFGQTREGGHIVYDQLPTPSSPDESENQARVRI

[7] = target: T3, Proteasome subunit beta (Trypanosoma cruzi) (UniProt O96673); assay: Trypanosoma cruzi proteasome chymotrypsin-like activity (TcProtChymo) assay.; note: in the data most compounds retested in dose-response had high values; type: functional; settings: 9.37 µM
T3 sequence (whole entry): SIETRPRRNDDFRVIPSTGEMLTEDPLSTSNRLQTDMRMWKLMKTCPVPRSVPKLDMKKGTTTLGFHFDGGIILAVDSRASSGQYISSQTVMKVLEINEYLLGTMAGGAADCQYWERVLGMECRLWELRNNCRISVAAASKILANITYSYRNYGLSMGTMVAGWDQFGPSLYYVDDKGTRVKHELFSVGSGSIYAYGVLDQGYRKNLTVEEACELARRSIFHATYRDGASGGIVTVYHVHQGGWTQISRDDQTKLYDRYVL

[8] = species: Homo sapiens; assay: To identify inhibition of the IFN signalling (Jak-Stat) pathway via expression of an eGFP reporter gene under the control of an IFN-stimulated response element (ISRE) containing MxA promoter.; type: functional; settings: 30 µM
[9] = target: T4, Tyrosyl-tRNA synthetase, putative (Trypanosoma cruzi (strain CL Brener)) (UniProt Q4DSP6); assay: Trypanosoma cruzi tyrosyl tRNA synthetase (TcYRS) _High Tyrosine SOP; type: functional; settings: 30 µM; note: in the data most compounds retested in dose-response had high values
T4 sequence (whole entry): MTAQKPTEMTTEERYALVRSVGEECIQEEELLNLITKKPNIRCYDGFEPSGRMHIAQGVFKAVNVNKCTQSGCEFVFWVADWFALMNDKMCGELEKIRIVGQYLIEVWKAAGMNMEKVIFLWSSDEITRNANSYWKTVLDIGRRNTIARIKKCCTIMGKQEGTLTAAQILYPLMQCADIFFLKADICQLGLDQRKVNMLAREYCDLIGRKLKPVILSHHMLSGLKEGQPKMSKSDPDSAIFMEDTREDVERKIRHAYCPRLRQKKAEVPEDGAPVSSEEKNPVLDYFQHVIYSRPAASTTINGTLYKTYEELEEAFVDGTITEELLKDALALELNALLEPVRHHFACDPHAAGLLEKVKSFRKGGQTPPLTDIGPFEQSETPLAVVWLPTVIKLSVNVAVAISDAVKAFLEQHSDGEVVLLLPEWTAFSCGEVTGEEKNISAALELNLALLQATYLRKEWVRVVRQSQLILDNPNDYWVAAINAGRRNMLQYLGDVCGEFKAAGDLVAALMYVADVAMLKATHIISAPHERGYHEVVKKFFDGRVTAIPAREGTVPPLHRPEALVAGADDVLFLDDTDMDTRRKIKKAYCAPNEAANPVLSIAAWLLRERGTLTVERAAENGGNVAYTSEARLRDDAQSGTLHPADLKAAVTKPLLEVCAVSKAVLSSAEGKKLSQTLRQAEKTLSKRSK

[10] = target: T4, Tyrosyl-tRNA synthetase, putative (Trypanosoma cruzi (strain CL Brener)); assay: Trypanosoma cruzi tyrosyl tRNA synthetase (TcYRS) SOP; type: functional; settings: 30 µM
[11] = target: Chromo domain-containing protein 1 (Saccharomyces cerevisiae (strain ATCC 204508 / S288c) (Baker's yeast)) (UniProt P32657); assay: ScCHD-1 Enzyme Inhibition Assay; type: functional; settings: 30 µM; note: in the data most compounds retested in dose-response had high values
Chain of Chromo domain-containing protein 1 (Saccharomyces cerevisiae (strain ATCC 204508 / S288c) (Baker's yeast)) (P32657 whole entry, the tested form may be a part): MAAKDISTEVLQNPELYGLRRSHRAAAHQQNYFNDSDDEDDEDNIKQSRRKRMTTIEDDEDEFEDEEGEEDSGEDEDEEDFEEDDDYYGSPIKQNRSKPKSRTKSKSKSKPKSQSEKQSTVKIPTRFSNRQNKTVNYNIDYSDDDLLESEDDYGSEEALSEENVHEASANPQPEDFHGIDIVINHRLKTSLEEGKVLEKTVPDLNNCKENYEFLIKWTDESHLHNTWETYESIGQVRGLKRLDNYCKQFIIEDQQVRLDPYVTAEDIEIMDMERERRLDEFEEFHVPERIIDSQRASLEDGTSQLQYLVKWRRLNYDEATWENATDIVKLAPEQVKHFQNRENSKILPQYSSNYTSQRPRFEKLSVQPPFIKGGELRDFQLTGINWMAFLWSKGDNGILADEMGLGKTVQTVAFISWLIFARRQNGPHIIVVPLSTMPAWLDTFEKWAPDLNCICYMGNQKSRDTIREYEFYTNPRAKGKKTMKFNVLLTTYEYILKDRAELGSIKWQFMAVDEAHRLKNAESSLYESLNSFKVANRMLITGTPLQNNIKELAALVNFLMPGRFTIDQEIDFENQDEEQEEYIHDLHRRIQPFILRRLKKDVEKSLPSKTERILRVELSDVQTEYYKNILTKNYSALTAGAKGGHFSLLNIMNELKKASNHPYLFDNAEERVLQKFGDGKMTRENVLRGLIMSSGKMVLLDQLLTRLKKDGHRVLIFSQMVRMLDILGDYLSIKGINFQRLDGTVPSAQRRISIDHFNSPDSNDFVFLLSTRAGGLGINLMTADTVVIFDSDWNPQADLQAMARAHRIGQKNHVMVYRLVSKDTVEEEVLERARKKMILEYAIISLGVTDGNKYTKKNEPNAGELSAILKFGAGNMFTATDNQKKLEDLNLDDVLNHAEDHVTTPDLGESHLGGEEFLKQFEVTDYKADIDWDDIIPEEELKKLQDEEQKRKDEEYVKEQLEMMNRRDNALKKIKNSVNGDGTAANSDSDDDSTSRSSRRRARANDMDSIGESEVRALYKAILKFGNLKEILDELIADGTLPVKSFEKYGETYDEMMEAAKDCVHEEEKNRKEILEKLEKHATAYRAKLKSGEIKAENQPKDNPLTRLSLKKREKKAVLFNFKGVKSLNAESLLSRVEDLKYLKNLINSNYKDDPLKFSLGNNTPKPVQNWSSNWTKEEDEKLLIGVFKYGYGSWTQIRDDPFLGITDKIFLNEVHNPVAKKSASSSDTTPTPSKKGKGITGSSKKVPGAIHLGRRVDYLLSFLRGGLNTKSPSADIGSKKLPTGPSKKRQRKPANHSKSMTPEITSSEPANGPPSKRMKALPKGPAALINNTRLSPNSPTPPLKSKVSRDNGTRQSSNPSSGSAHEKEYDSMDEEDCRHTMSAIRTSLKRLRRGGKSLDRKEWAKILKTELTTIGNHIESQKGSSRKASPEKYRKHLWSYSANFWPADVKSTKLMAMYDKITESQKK

Chain of Sialic acid-binding Ig-like lectin 9 (Homo sapiens) (Q9Y336 whole entry): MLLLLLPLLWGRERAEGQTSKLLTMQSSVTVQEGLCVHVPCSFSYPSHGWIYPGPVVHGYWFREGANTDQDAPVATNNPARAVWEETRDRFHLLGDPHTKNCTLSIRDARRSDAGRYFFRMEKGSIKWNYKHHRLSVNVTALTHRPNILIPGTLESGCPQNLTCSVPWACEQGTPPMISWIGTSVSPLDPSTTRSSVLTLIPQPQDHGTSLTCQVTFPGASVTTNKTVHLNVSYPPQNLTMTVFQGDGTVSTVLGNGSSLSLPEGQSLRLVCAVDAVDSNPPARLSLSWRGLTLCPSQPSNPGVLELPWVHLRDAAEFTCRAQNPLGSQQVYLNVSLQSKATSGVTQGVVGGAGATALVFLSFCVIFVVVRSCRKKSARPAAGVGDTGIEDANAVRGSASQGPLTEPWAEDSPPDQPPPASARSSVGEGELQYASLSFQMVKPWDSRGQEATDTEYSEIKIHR
Chain of Protein translocase subunit SecA (Escherichia coli (strain K12)) (P10408 whole entry): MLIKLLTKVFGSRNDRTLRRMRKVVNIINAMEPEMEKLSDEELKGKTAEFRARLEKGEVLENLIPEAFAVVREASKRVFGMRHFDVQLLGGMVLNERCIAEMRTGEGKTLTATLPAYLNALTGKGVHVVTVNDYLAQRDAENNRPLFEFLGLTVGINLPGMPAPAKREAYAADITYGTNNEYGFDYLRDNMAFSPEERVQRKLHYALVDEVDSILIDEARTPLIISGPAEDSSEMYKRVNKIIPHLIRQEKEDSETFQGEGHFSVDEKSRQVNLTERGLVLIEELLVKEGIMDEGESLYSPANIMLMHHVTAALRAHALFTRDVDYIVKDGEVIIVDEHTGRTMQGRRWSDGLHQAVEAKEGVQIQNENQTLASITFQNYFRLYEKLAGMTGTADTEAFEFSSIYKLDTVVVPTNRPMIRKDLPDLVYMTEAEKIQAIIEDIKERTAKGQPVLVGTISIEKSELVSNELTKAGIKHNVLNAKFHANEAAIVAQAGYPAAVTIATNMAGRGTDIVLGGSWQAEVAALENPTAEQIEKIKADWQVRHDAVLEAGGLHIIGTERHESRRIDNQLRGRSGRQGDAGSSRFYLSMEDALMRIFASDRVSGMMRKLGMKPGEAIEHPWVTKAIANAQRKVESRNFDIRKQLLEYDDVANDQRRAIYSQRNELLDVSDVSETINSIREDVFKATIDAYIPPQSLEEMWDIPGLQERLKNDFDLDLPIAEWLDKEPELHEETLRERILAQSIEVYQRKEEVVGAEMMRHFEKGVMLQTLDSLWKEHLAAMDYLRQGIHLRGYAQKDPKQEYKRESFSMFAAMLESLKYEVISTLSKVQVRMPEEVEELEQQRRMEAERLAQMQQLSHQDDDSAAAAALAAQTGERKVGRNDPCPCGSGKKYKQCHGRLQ

Structure (SMILES)	Percent Effect [1] [%]	Percent Effect [2] [%]	Percent Effect [3] [%]	Percent Effect [4] [%]	Percent Effect [5] [%]	Percent Effect [6] [%]	Percent Effect [7] [%]	Percent Effect [8] [%]	Percent Effect [9] [%]	Percent Effect [10] [%]	Percent Effect [11] [%]
CC(C)CS(=O)(=O)CC(=O)N(C)Cc1ccc(OC(F)F)cc1	-4.46	2.7	4.52	-5.18	-1.74	0.476	15.2	12.9	-0.529	9.76	-2.02
c1ccc(-c2noc3c2CN(CC2CC2)CC3)cc1	-4.27	2.74	-7.86	-1.17	-0.979	-0.455	6.92	11.2	4.3	10	0.0734
Cc1ccc(N2CCN(C(=O)COc3ccccc3)CC2)nn1	-2.94	8.22	6.52	-4.33	-3.92	-0.909	10.8	13.2	5.38	17.5	-6.41
CCCNCc1cn(C)nc1-c1cccnc1	-2.45	-2.7	1.1	-2.38	-6.55	1.74	11.8	-8	0	1.24	1.57
O=C(NCCNc1cnccn1)N1CCN(Cc2cccnc2)CC1	-5.13	8.86	-3.44	-10.1	3.38	1.5	15.1	10.6	7.29	20.2	-33.3
OC(COCc1ccc(Cl)cc1)CN1CCC(c2ccn[nH]2)CC1 (stereo not given)	-3.72	20.2	-9.18	-2.48	7.27	-3.04	3.03	-5.57	5.42	26.6	-7.16
CC(C)CN1C[C@H]2CCN(c3ncccn3)CC[C@H]2S1(=O)=O	-1.59	20.8	-1.01	12.2	6.39	-15.2	15	-0.732	6.45	13.6	118
CCc1nc(C2CCCN(C(=O)CN(C)S(C)(=O)=O)C2)no1 (stereo not given)	-5.19	18.2	-2.51	-7.32	6.95	-2.32	9.3	0.959	6.67	21.2	-25.7
Cc1ccc(CNC2CCN(CCc3ccncc3)CC2)cc1C	-4.25	-5.41	-4.58	7.82	5.47	18.8	5.5	-6.77	2.97	8.54	29.8
Cc1ccc(NC(=O)CNc2cccc3c2CCCC3)c(Br)c1	-0.516	0	-8.17	10.7	1.07	27.1	12.3	-16	5.38	6.17	-12.9
Cn1cnnc1CNC(=O)Nc1cc(C(F)(F)F)c[nH]c1=O	-4.28	7.89	-0.726	8.28	1.5	-0.383	3.84	2.52	2.45	7.32	-7.82
O=C(CCc1cccnc1)N1CCCC(n2cncn2)C1 (stereo not given)	-2.09	0	4.67	4.06	2.74	0.76	-1.23	-1.71	2.46	-1.27	-1.28
COc1cccc(-c2nccnc2C2CCN(C(C)=O)CC2)c1	-1.31	9.46	8.79	-0.0533	-0.593	1.16	15.1	-0.133	3.23	14.3	-14.9
COC(=O)c1ccc(N2CCN(CCC#N)C(C)C2)cc1 (stereo not given)	-7.22	10.5	3.82	-3.31	-8.12	-0.36	4.15	5	5.42	3.7	0.577
CCc1[nH]ncc1C(=O)N1CCCN(Cc2cnn(C(C)C)c2)CC1	-1.61	29.7	-18.5	-5.54	4.62	-18	18.7	24.4	3.45	13.6	-9.88
Cc1csc2c(=O)n3c(nc12)CCN(C(=O)c1cccnc1)CC3	-2.51	9.46	13.3	-1.07	4.94	-1.16	8.27	4.21	4.3	6.49	-13
COCCn1cc(C(=O)N2CCCC2c2cc(C)no2)ccc1=O (stereo not given)	-2.03	8.11	1.75	2.51	-0.965	2.38	9.48	1.94	7.94	12.2	-3.51
Cc1[nH]ncc1C(=O)N1CCCC(n2cncn2)C1 (stereo not given)	-6.67	1.27	7.75	26.4	-0.308	3.23	4.63	9.83	1.04	0	-6.77
COCC1CN(C(=O)COc2ccccc2)Cc2cn(C)nc21 (stereo not given)	1.54	-2.6	1.75	4.23	-2.27	-8.39	1.39	9.62	-5.29	-1.28	-6.88
Cn1cc(Cl)cc1C(=O)N1CCCN(Cc2cccs2)CC1	-2.72	-10.5	7.51	-1.79	1.32	1.53	-1.34	-3.88	4.41	0	7.24
